According to the supplement of paper PMC10849652:
Targets with a hit are over-represented here; the source holds about 7,900 in all. About 0.6% of all pairs of compound and target were hits. Unmarked numbers belong to inactive results.

Experiments:
Assay in all cases: log2 fold change, soluble protein after heating vs DMSO (PISA); higher = thermal stabilisation; K562 cells, 10 uM, 30 min; active = over 0.2 and 3.5 SD of the protein, either way, in both replicates (recomputed)
saracatinib = compound: CN1CCN(CCOc2cc(OC3CCOCC3)c3c(Nc4c(Cl)ccc5c4OCO5)ncnc3c2)CC1 [saracatinib]
Method in brief: (§1)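 K562 cells at 2×10^6 cells/mL were exposed to 10 μM compound for 30 min, then aliquots were heated for 3 min across 48°C-58°C, pooled, and extracted in PBS containing 0.5% NP-40 at 4°C. The supernatant after 21,000xg for 90 min was taken as soluble protein and measured by TMTpro 16plex LC-MS/MS with channel sums equalised. Thermal stability is reported relative to control samples, with values from duplicates. Fold changes are given on a log2 scale.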

sotrastaurin = compound: CN1CCN(c2nc(C3=C(c4c[nH]c5ccccc45)C(=O)NC3=O)c3ccccc3n2)CC1 [sotrastaurin]
Method in brief: as §1

alvocidib = compound: CN1CC[C@H](c2c(O)cc(O)c3c(=O)cc(-c4ccccc4Cl)oc23)[C@H](O)C1 [alvocidib]
Method in brief: as §1

Tubastatin A = compound: CN1CCc2c(c3ccccc3n2Cc2ccc(C(=O)NO)cc2)C1 [Tubastatin A]
Method in brief: as §1

[1] = compound: CNC(=O)C1=CC=CC=C1NC2=NC(=NC=C2Cl)NC3=C(C=C(C=C3)N4CCOCC4)OC
Method in brief: as §1

defactinib = compound: CNC(=O)c1ccc(Nc2ncc(C(F)(F)F)c(NCc3nccnc3N(C)S(C)(=O)=O)n2)cc1 [defactinib]
Method in brief: as §1

rucaparib = compound: CNCc1ccc(-c2[nH]c3cc(F)cc4c3c2CCNC4=O)cc1 [rucaparib]
Method in brief: as §1

[2] = compound: CNc1nc(-c2ccc3c(N)n[nH]c3c2)cc(N2C[C@@H](C(=O)NC3CCCCC3)CC[C@H]2C)n1
Method in brief: as §1

encorafenib = compound: COC(=O)N[C@@H](C)CNc1nccc(-c2cn(C(C)C)nc2-c2cc(Cl)cc(NS(C)(=O)=O)c2F)n1 [encorafenib]
Method in brief: as §1

[3] = compound: COC(=O)[C@H](CCSC)NC(=O)C1=C(C=C(C=C1)NC[C@H](CS)N)C2=CC=CC=C2
Method in brief: as §1

[4] = compound: COC1=CC=C(C=C1)CN2C=CC3=C2C=C(C=C3)C(=O)NO
Method in brief: as §1

filanesib = compound: CON(C)C(=O)N1N=C(c2cc(F)ccc2F)S[C@@]1(CCCN)c1ccccc1 [filanesib]
Method in brief: as §1

zotarolimus = compound: CO[C@H]1C[C@@H]2CC[C@@H](C)[C@@](O)(O2)C(=O)C(=O)N2CCCC[C@H]2C(=O)O[C@H]([C@H](C)C[C@@H]2CC[C@H](n3cnnn3)[C@H](OC)C2)CC(=O)[C@H](C)/C=C(\C)[C@@H](O)[C@@H](OC)C(=O)[C@H](C)C[C@H](C)/C=C/C=C/C=C/1C [zotarolimus]
Method in brief: as §1

idasanutlin = compound: COc1cc(C(=O)O)ccc1NC(=O)[C@@H]1N[C@@H](CC(C)(C)C)[C@](C#N)(c2ccc(Cl)cc2F)[C@H]1c1cccc(Cl)c1F [idasanutlin]
Method in brief: as §1

alisertib = compound: COc1cc(Nc2ncc3c(n2)-c2ccc(Cl)cc2C(c2c(F)cccc2OC)=NC3)ccc1C(=O)O [alisertib]
Method in brief: as §1

[5] = compound: COc1cc2nc(-c3cc(F)ccc3O)nc(N[C@@H]3CNC[C@H]3C(C)(C)O)c2cc1OC
Method in brief: as §1

gefitinib = compound: COc1cc2ncnc(Nc3ccc(F)c(Cl)c3)c2cc1OCCCN1CCOCC1 [gefitinib]
Method in brief: as §1

[6] = compound: COc1cccc2cc(-c3nc([C@H]4CC[C@H](C(=O)O)CC4)n4ncnc(N)c34)[nH]c12
Method in brief: as §1

lapatinib = compound: CS(=O)(=O)CCNCc1ccc(-c2ccc3ncnc(Nc4ccc(OCc5cccc(F)c5)c(Cl)c4)c3c2)o1 [lapatinib]
Method in brief: as §1

pictilisib = compound: CS(=O)(=O)N1CCN(Cc2cc3nc(-c4cccc5[nH]ncc45)nc(N4CCOCC4)c3s2)CC1 [pictilisib]
Method in brief: as §1

UniProt Q7L2J0, sequence (Q7L2J0 whole entry, looked up): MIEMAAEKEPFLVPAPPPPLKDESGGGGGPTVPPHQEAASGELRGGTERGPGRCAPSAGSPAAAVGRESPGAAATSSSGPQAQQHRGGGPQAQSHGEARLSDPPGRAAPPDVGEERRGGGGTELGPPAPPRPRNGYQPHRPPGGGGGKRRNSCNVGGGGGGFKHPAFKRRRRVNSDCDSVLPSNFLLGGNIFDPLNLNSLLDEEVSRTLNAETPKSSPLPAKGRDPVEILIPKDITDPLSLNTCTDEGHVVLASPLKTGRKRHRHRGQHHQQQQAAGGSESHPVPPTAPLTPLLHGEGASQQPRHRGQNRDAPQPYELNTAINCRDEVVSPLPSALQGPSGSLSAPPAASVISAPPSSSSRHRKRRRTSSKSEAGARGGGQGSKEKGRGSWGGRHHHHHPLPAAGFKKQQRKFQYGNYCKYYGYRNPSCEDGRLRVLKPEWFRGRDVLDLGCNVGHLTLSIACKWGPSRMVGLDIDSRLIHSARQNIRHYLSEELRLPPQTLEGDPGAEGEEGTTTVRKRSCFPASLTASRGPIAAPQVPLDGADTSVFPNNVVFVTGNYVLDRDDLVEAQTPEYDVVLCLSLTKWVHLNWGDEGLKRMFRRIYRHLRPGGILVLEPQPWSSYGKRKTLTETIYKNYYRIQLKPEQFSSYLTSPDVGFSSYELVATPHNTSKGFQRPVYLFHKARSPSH
UniProt Q71SY5, sequence (Q71SY5 whole entry, looked up): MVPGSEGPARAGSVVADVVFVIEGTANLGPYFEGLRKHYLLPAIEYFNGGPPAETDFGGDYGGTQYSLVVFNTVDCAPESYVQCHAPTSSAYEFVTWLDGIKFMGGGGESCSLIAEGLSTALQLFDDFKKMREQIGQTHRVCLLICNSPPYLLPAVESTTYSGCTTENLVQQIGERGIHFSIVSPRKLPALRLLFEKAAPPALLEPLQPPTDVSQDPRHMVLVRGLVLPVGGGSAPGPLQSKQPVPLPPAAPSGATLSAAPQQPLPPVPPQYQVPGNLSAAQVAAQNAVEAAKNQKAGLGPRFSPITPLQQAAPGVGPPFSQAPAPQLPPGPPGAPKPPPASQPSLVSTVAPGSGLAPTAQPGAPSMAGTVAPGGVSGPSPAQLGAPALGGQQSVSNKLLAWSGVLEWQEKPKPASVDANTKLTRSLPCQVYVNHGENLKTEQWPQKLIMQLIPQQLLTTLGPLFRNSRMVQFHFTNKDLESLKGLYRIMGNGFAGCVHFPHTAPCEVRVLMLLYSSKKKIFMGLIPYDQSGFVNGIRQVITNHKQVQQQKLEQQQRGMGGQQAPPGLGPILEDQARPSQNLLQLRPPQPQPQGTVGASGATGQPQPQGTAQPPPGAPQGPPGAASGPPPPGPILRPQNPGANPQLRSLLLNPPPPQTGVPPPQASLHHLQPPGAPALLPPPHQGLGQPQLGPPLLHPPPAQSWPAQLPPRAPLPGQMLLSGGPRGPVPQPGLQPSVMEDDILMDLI
UniProt Q13257, sequence (Q13257 whole entry, looked up): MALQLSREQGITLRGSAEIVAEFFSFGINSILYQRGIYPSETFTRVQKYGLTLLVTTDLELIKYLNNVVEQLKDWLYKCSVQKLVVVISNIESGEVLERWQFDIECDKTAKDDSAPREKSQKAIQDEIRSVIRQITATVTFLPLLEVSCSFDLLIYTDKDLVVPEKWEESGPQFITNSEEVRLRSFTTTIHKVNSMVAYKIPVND
UniProt O95568, sequence (O95568 whole entry, looked up): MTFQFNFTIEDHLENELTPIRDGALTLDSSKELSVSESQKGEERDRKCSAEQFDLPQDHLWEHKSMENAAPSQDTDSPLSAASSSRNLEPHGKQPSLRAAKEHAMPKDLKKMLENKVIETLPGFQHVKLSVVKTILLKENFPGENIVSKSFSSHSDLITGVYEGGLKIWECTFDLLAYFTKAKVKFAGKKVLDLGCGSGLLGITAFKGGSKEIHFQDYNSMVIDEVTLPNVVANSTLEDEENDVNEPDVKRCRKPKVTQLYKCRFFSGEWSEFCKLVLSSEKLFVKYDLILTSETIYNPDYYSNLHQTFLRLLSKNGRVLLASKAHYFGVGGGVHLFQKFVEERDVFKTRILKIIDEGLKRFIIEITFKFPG
UniProt Q96QZ7, sequence (Q96QZ7 whole entry, looked up): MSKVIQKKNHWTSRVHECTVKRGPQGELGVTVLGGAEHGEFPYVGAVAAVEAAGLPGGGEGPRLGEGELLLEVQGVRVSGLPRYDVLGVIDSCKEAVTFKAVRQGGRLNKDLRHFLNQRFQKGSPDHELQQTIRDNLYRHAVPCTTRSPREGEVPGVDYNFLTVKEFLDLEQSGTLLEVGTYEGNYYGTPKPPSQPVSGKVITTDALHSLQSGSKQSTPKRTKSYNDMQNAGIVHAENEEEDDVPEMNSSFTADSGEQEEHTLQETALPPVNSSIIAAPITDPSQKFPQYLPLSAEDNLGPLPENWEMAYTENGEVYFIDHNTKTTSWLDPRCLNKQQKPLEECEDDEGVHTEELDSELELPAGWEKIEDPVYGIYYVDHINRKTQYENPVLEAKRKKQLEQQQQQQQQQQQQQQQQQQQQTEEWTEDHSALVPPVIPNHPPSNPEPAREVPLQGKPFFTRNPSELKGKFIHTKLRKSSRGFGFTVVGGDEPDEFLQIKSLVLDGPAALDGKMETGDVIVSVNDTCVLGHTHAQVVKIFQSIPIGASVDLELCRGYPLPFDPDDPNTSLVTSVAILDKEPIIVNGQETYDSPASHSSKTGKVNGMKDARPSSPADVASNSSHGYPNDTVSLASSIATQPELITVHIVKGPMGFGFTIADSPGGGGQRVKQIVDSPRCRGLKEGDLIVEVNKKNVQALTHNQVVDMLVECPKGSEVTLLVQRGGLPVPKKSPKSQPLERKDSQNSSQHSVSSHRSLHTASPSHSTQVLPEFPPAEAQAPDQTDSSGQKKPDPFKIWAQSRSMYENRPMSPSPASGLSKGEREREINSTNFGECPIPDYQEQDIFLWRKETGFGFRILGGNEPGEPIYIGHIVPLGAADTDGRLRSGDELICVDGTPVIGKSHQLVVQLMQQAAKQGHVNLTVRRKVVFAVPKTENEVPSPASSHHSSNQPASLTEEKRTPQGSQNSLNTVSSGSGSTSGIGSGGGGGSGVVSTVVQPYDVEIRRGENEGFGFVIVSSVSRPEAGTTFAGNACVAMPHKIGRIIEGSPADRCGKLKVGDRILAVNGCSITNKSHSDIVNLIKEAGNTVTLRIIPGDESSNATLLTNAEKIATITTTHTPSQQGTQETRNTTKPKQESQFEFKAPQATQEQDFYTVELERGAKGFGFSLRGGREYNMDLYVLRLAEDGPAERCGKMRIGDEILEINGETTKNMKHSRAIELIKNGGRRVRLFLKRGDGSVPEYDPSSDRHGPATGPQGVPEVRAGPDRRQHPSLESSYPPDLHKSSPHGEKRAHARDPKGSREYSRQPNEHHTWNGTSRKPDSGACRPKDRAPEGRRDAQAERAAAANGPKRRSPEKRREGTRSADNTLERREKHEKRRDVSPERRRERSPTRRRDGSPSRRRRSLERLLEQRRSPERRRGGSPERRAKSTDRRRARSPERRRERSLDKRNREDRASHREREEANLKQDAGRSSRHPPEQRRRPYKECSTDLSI
UniProt Q15648, sequence (Q15648 whole entry, looked up): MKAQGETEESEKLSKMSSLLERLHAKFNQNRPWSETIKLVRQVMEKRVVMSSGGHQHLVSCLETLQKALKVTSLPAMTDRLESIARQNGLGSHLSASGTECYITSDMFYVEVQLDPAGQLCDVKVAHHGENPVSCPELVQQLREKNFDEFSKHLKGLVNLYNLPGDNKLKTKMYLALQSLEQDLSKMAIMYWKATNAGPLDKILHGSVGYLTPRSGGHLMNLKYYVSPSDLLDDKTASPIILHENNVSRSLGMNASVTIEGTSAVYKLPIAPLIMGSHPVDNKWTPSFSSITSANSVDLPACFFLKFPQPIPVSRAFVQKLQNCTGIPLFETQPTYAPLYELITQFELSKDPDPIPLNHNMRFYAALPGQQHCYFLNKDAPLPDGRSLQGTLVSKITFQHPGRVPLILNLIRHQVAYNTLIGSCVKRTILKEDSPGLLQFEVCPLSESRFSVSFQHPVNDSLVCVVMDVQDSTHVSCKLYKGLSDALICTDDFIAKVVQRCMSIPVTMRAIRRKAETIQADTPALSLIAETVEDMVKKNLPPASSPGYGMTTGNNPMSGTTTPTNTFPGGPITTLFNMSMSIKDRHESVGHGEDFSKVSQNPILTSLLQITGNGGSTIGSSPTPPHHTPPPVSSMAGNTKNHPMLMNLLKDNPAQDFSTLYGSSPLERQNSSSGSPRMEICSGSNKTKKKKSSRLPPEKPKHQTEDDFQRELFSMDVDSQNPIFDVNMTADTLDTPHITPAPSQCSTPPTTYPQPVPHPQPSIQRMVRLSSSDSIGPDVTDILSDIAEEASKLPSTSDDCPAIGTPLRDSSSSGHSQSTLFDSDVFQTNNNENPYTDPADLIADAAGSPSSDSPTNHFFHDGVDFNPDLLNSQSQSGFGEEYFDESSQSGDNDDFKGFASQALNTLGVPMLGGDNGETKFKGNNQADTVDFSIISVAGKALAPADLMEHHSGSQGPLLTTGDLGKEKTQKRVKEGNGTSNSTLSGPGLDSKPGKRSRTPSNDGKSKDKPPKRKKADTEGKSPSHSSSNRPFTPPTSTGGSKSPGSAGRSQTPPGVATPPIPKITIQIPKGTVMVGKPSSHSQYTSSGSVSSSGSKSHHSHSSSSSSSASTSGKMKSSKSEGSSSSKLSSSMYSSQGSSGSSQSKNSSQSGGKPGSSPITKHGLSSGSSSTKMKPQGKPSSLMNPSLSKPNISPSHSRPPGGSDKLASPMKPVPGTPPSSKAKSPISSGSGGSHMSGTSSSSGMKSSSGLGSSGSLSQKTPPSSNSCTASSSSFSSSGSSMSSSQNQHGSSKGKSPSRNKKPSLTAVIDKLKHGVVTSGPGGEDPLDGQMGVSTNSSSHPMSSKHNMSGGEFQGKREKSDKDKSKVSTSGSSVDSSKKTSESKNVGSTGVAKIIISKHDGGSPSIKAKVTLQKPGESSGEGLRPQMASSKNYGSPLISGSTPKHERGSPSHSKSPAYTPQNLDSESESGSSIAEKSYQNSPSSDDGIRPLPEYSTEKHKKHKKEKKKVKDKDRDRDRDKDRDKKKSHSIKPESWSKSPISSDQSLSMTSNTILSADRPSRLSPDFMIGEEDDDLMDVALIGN

Target	log2 fold change (saracatinib)	log2 fold change (sotrastaurin)	log2 fold change (alvocidib)	log2 fold change (Tubastatin A)	log2 fold change [1]	log2 fold change (defactinib)	log2 fold change (rucaparib)	log2 fold change [2]	log2 fold change (encorafenib)	log2 fold change [3]	log2 fold change [4]	log2 fold change (filanesib)	log2 fold change (zotarolimus)	log2 fold change (idasanutlin)	log2 fold change (alisertib)	log2 fold change [5]	log2 fold change (gefitinib)	log2 fold change [6]	log2 fold change (lapatinib)	log2 fold change (pictilisib)
MAD2L1 (UniProt Q13257)	0.037	-0.056	-0.109	0.01	0.05	-0.112	-0.058	-0.046	-0.007	-0.04	-0.024	-0.042	0.034	-0.12	-0.003	0.048	0.008	0.01	-0.064	0.024
LARP1 (UniProt Q6PKG0)	-0.023	-0.029	0.12	0.059	0.05	0.089	0.11	0.004	0.039	0.01	0	0.048	-0.048	0.089	0.137	-0.001	-0.049	-0.161	0.023	-0.152
MEPCE (UniProt Q7L2J0)	-0.019	-0.022	-0.112	-0.104	-0.052	-0.192	-0.056	0.049	0.067	-0.077	-0.706 (active)	0.042	0.042	0.036	-0.093	-0.167	0.078	0.013	0.102	-0.013
MDN1 (UniProt Q9NU22)	-0.029	-0.035	-0.143	0.033	-0.092	-0.166	-0.067	0.018	0.018	-0.049	0.066	-0.095	-0.002	-0.058	-0.056	-0.031	-0.003	0.022	-0.005	0.001
MAGI1 (UniProt Q96QZ7)	-0.013	-0.064	-0.019	-0.017	0.021	-0.007	0.012	0.024	0.059	-0.009	-0.031	0.053	-0.044	0.084	-0.01	0.005	0.042	-0.012	0.01	0.053
MED1 (UniProt Q15648)	0.001	-0.092	-0.11	-0.025	0.042	-0.005	0.067	-0.045	0.009	0.033	-0.051	0.116	0.042	0.056	-0.056	-0.063	-0.039	0.016	0.114	0.077
METTL18 (UniProt O95568)	0.024	0.066	-0.056	-0.037	-0.042	-0.021	-0.041	-0.031	0.108	-0.176	-0.364 (active)	0.009	0.033	-0.022	0.006	0.075	-0.033	0.057	0.069	0.026
MED25 isoform 3 (UniProt Q71SY5)	-0.079	0.031	-0.102	-0.042	-0.014	-0.045	0.104	0.036	0.083	-0.111	-0.015	-0.018	0.136	0.004	0.048	-0.01	0.093	-0.285	-0.03	0.103
